A selection: hits, their analogues and other compounds. The true share with any hit is near 2.8%.
Pol iota inh – DNA polymerase iota (human) inhibition. 390,000 tested, 1% active. Potency, µM (highest dose often 115 µM), usual class: inhibitors. Q9UNA4. Pol iota fluorescent replication assay, 10 min. AID 588590
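Fluorescent replication assay read twice, at 0 min and 10 min after adding 50 nM (final) substrate. Enzyme (10 nM) and compounds were first incubated 15 min at room temperature; enzyme-free buffer wells were negative controls.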
PI5P4Ka inh – blocks human PI5P4K alpha kinase activity | PI5P4Kalpha enzyme, ADP-Glo luminescence, 60 min; stronger effect = lower value | max response, % | 330,000 tested, 1.2% active | AID 652105; active means max response of -50% or lower; inconclusive means between -30% and -50%; inactive means -30% or higher; further: value at the top dose of about 77 µM
Target sequence (P48426 whole entry, looked up): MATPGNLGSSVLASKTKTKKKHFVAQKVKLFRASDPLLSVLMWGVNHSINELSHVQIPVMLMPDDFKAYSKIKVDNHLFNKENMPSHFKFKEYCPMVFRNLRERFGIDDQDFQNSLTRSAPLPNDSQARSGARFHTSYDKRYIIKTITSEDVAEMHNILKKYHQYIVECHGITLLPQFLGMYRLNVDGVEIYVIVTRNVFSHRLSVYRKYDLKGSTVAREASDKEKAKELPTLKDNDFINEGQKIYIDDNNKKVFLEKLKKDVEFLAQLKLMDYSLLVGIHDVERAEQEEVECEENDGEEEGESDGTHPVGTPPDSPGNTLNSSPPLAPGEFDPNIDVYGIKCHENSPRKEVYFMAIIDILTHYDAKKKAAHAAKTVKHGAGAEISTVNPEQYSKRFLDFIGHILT
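ADP-Glo luminescence end-point after a 60 min room-temperature kinase reaction. PI5P4Kalpha and substrate in HEPES pH 7.4 buffer with EGTA, 0.1% CHAPS and 5% DMSO; ATP at 5 microM final.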
POLH inh – DNA polymerase eta (human) inhibition. 390,000 tested, 1.2% active. recombinant Pol eta, fluorescent DNA replication assay. Q9Y253. Potency, µM (doses to about 114 µM), most hits filed as inhibitors
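Pol eta at 10 nM preincubated with compounds 15 min at room temperature; reaction started with fluorescent substrate (50 nM final) and read kinetically at 0 and 10 min.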
Pol beta inh – inhibitors of human DNA polymerase beta; Potency, µM (titrated, usually from 114 µM), actives largely listed as inhibitors; AID 485314; Pol beta primer extension/strand displacement, fluorescence kinetic; 340,000 tested, 1.3% active
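10 nM enzyme + cpd, 15 min RT; start with substrate 50 nM final; read 0 min and after 10 min RT. Corrected, normalized data; 4-parameter Hill curve fit.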
WRN helicase inh – WRN helicase (human) inhibition. Q14191. WRN helicase unwinding, fluorescent forked duplex, kinetic. Potency, µM (titrated, usually from 114 µM), actives largely listed as inhibitors. 360,000 tested, 0.46% active. AID 651768; further: nearly all actives have a fitted effect of over 55% in size
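WRN at 20 nM final preincubated with compound 15 min at room temperature; reaction started with 100 nM fluorophore/quencher forked duplex oligonucleotide and 2 mM ATP final. Unwinding followed kinetically by red fluorescence (ex 525, em 598 nm).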
POLK inh – DNA polymerase kappa (human) inhibition. Q9UBT6. purified Pol kappa, fluorescent DNA synthesis assay, 10 min. Potency, µM (titrated, usually from 107 µM), most hits filed as inhibitors. 400,000 tested, 0.53% active. AID 588579
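50 nM final substrate added after 15 min RT preincubation of 10 nM Pol kappa with compound; fluorescence read at 0 and 10 min.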
A number is an active result; . = inactive; ? = inconclusive; / = not tested or not shown; ! = a repeat was not active; [ ] = dose if it differs, or a comment. Unless noted, the call rests on the fitted dose curve; in most records, active means well fitted curve in the direction sought with a large enough effect; inconclusive means small, poorly fitted or top-dose-only effect, or another doubt; inactive means no such curve, though single readings can be large; an effect the other way counts as inactive or inconclusive.

SMILES	Pol iota inh	PI5P4Ka inh	POLH inh	Pol beta inh	WRN helicase inh	POLK inh
CC(C)Cc1oc(C(=O)O)cc1CN1CCOCC1	.	.	.	89µM	.	.
CN(Cc1ccco1)C(=O)CCc1nc2sc3c(c2c(=O)[nH]1)CCCC3	45µM	?	?	.	.	?
CCc1ccc(OCC(=O)c2c(O)c3ccccc3oc2=O)cc1	?	.	.	.	.	.
COc1ccc(-c2nn(-c3ccccc3)cc2/C=C(\CC(=O)O)c2nc3ccccc3s2)cc1OC	?	.	56µM	?	?	?
COc1ccc(-c2nc3c(c(SCC(=O)Nc4cccc(O)c4)n2)Cc2c(CO)cnc(C)c2O3)cc1	6.31µM	?	20µM	1.58µM!	.[11.6 µM]	79.4µM!
Cc1cc(N)n(-c2ccc(C)c(C)c2)n1	.	.	.	.	.	.
CC1CCCCN1c1cc2c(cc1F)c(=O)c(S(=O)(=O)c1ccccc1)cn2Cc1ccccc1 (centres undefined)	.	/	.	.	/	.
O=C(COc1cccc(Cl)c1)N1CCC(c2nc3ccccc3o2)CC1	.	/	.	.	/	.
CN(C(=O)Cn1cnc2onc(-c3ccc(F)cc3)c2c1=O)c1ccccc1Cl	.	/	.	.	/	.
Cc1cc(OC(C)C(=O)NCC2CCC(C(=O)O)CC2)c2c(C)c(Cc3ccccc3)c(=O)oc2c1 (centres undefined)	79.4µM	.	?	.	.[11.6 µM]	.
CC(C)CCNC(=O)C(CC(C)C)NC(=O)C1OC1C(=O)O (centres undefined)	/	/	/	/	/	.
CN(C)c1ccc(/C=C(\C#N)C(=O)Nc2nc3c(s2)CCN(Cc2ccccc2)C3)cc1	20µM	/	?	.	.	.
Cc1ccccc1OCCn1c(-c2ccc(Cl)cc2)nc2ccccc2c1=O	.	/	.	.	/	.
COc1ccccc1NC(=O)C1=C(C)Nc2nc(SCc3ccccc3Cl)nn2C1c1cccnc1 (centres undefined)	.	/	.	.	/	.
CC[n+]1c(/C=C/N(C)c2ccccc2)n(-c2ccccc2)c2ccc(-c3nc4ccccc4s3)cc21	.	?	?	.	?	21.2µM
O=C(CCc1nc2sc3c(c2c(=O)[nH]1)CCCC3)NCCc1ccc(F)cc1	?	?	?	22µM	.	.
CCN(c1ccc(C)c(C)c1)S(=O)(=O)c1ccc2c(c1)CCN2C(=O)CCC(=O)O	.	/	.	89µM	.	.
Cc1ccc(N2CCN(C(=O)c3cn(C)c4ccc(S(=O)(=O)N(C)C5CCCCC5)cc4c3=O)CC2C)cc1 (centres undefined)	.	/	.	.	/	.
COc1cccc(CNC(=O)c2c3c(nc4ccccc24)C(=O)N(C2CCCCC2)C3)c1	.	/	.	?	/	.
COc1ccc(N(C)C(=O)c2nn(-c3ccc(C)cc3)c(=O)n(C)c2=O)c(OC)c1	.	/	.	.	/	.
CC(=O)Cn1nnc2sc3c(c2c1=O)CCC(C(C)(C)C)C3 (centres undefined)	.	.	.	.	.	.
Cc1ccc(NC(=O)CSc2nnc(Cc3cccn3C)n2-c2ccc(F)cc2)cc1	.	.	.	.	.	.
O=C1c2ccccc2NC(c2ccc3c(c2)OCO3)N1Cc1ccco1 (centres undefined)	.	/	/	/	/	.
Nc1ncnc2c1nc(Sc1ccc(Cl)cc1)n2[C@H]1OC2COP(=O)(O)O[C@@H]2C1O (some centres undefined)	/	/	/	/	/	.
CC(C)=CCc1c(O)cc(O)c2c1OC(c1ccc(O)cc1)CC2=O (centres undefined)	.	-63.2	.	/	.	.
SMILES	Pol iota inh	PI5P4Ka inh	POLH inh	Pol beta inh	WRN helicase inh	POLK inh
O=C(Nc1nncs1)c1cc2c(s1)CCC2	.	.	.	.	.	.
CCOc1ccc(S(=O)(=O)NCCc2csc3nc(-c4ccc(F)cc4)nn23)cc1	.	/	.	.	/	.
CCCC1=C/C(=C/c2ccc(-c3ccccc3OC)o2)C(=O)O1	?	?	25µM	?	.	.
O=C(O)c1ccccc1-c1ccccc1C(=O)Nc1ccc2c(c1)[nH]c(=O)c1ccccc12	.	?	50µM	.	.	.
Cc1nc(-c2ccc(F)cc2)sc1CCNC(=O)c1cccs1	?	/	.	.	/	.
CNc1ccccc1C(C)(C)c1cc(-c2cccc([N+](=O)[O-])c2)no1	.	.	.	.	.	.
Cc1ccc(O)c(C(=O)c2cc(C#N)c(=O)n(-c3nccs3)c2)c1	?	?	39.8µM	25.1µM	.	.
CCN(CC)C(=O)Cn1c(SCC(=O)Nc2ccc(C)c(C)c2)nc2ccccc21	.	/	.	.	/	.
O=C(c1ccccc1Cl)n1nc(-c2ccco2)nc1NCc1cccs1	.	/	.	.	/	.
CSc1snnc1-c1ccccc1	.	.	.	.	.	.
COc1cc2c(NC3CCN(C(C)C)CC3)nc(N3CCCN(C)CC3)nc2cc1OCCCN(C)C	?	/	/	/	/	.
CNC(=O)COc1ccc(Nc2nnc(-c3ccc(C)c(S(N)(=O)=O)c3)c3ccccc23)cc1	.	.	40µM	.	.[11.6 µM]	.
O=c1c(-c2cccs2)nc2cnc(N3CCNCC3)nc2n1Cc1cccs1	/	/	/	/	/	32µM
Cc1ncc(CO)c2c1Oc1nc(-c3ccccc3)nc(SCC(=O)Nc3cccc(C(F)(F)F)c3)c1C2	.	/	?	35.5µM	/	.
CCOc1cc(CNc2ccc3c(c2)CCC3)ccc1O	?	.	.	.	.	.
CSc1ccc(/C=N/NC(=O)c2ccc(C)c(C)c2)cc1	?	.	?	25.1µM	.[11.6 µM]	.
O=C(Cc1cccs1)Nc1nnc(Cc2ccc(F)cc2)s1	/	/	/	39.8µM	/	/
COc1cc(/C=c2\sc3nc(-c4ccncc4)nn3c2=O)ccc1OC(C)=O	/	/	/	.	/	/
Oc1ccc2ccccc2c1SSc1c(O)ccc2ccccc12	/	/	/	/	/	.
O=C(O)CCCCCN1C(=O)c2ccc(C(=O)O)cc2C1=O	.	/	.	.	.	.
O=C1NC(=Nc2cccc(O)c2)S/C1=C\c1cccc([N+](=O)[O-])c1	.	-69.8	?	.	.	.
COc1ccc(S(=O)(=O)Nc2ccc(O)c3ccccc23)cc1	20µM	.	.	.	79.4µM	.
Cc1ccccc1Nc1c(-c2c(F)cccc2Cl)nc2ccc(Br)cn12	.	/	.	.	/	.
Cc1cc(C)cc(NC(=O)CCc2nc3sc4c(c3c(=O)[nH]2)CCCC4)c1	45µM	?	20µM	/	.	?
Cc1cc(NS(=O)(=O)c2ccc(NC(=O)CSc3nc4sc(C(=O)O)c(C)c4c(=O)[nH]3)cc2)no1	.	-81	.	.	.	.
Cc1cccc(NC(=O)Cn2cc(S(=O)(=O)c3ccc(F)cc3)c(=O)c3cc4c(cc32)OCO4)c1	.	/	.	.	/	.
CCSc1nnc(NC(=O)CSc2nnc(Cc3cccn3C)n2-c2ccc(C)cc2)s1	50µM	/	.	?	.	.
CCOC(=O)CSC1=C(C#N)C(=O)NC(c2ccc(OC)cc2)S1 (centres undefined)	?	-63	.	.	.	.

Compound activity: PubChem BioAssay, National Center for Advancing Translational Sciences (NCATS)
